We go through five molecules from PubChem BioAssay.

For experiment [1], the system named is Wnt5a (protein binding on small-molecule microarray). Nature of the experiment: small molecules binding Wnt5a protein – biophysical, small-molecule microarray, 635/667 nm fluorescence, primary screen (AID 1142).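 Also: fluorescence read at 667 nm with signal to noise per printed feature.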 The following applies: 635 nm fluorescence, higher = more signal.
Experiment [2] in a line: ATP-based viability of Huh7 replicon cells – cell-based, CellTiter-Glo luminescence, basal, 48 h, cytotoxicity control for HCV replication inhibitor project, primary screen (AID 1143).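 Also: Huh7 hepatoma cells carrying a hepatitis C replication reporter with no stimulus; test concentration not given here.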 The following applies: higher = more signal, called active from +8 up or from −8 down. In general terms: In antiviral work, replicon cells carry a viral genome segment that copies itself.
Experiment [3] can be described thus: Pseudomonas biofilm growth suppression – PAO1 strain, BacTiter-Glo luminescence, LB-PBS, primary screen (AID 1144). The following applies: P. aeruginosa PAO1 biofilm, 12 h, higher = more signal.
Experiment [4] can be described thus: basal CRE-LacZ reporter activity in PC12 – cell-based, unstimulated, primary screen (AID 1145). The following applies: no forskolin, luminescence, 4.5 h, higher = more signal, called active from +8 up or from −8 down.
The nature of experiment [5]: forskolin-driven CRE-LacZ activity in PC12 – cell-based, CRE-LacZ reporter, forskolin-stimulated, primary screen (AID 1146).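 Also: PC12 cells with 6xCRE LacZ reporter stimulated by forskolin 10 µM; beta-galactosidase reporter signal reflecting CREB driven transcription.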 The following applies: luminescence, 4.5 h, higher = more signal, called active from +8 up or from −8 down.
Experiment [6] addresses Streptavidin (Streptomyces avidinii) (UniProt P22629). The experiment is described as follows: compounds binding control protein streptavidin – biophysical, small-molecule microarray, 635/667 nm fluorescence, artefact control for SMM compound annotation, primary screen (AID 1147).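 Also: signal reflects streptavidin binding to arrayed compounds as a control protein.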 The following applies: higher = more signal.
A short description of experiment [7]: probe aInhba binding on compound microarray – biochemical, small-molecule microarray, 635/667 nm fluorescence, primary screen (AID 1148).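 Also: score merges 667nm spot fluorescence with signal-to-noise for antibody binding to printed compounds.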 The following applies: higher = more signal.
Experiment [8] concerns the target Torsin-1A (Homo sapiens) (UniProt O14656). The experiment is described as follows: TOR1A wild-type binding on microarray – cell lysate, small-molecule microarray, lysate, 635/667 nm, primary screen (AID 1149). The following applies: COS7 hTOR1A-WT lysate, 635 nm fluorescence, higher = more signal.
Experiment [9] has the same target. The experiment is described as follows: torsin A mutant lysate binding on microarrays – cell lysate, small-molecule microarray, COS7 lysate, 635/667 nm fluorescence, primary screen (AID 1150).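 Also: score pools 667 nm emission and signal to noise measuring lysate protein binding.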 The following applies: COS7 hTOR1A mutant lysate, 635 nm fluorescence, higher = more signal.
Experiment [10] concerns Sonic hedgehog protein (Shh). Nature of the experiment: Sonic hedgehog microarray binding compounds – biochemical, small-molecule microarray, 635/667 nm fluorescence, primary screen (AID 1151).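 Also: Shh protein binding to compounds spotted on small-molecule microarray slides; score combines spot fluorescence intensity with signal-to-noise across triplicate slides.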 The following applies: 635 nm fluorescence, higher = more signal.
Experiment [11] can be described thus: optical density shifts of acrAB sulA E. coli – strain DRC41, OD650, 48 h, E. coli filamentation inducer project, primary screen (AID 1152).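 Also: E. coli MC1000 strain DRC41 lacking acrAB efflux pump and sulA.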 The following applies: higher = more signal, called active from +8 up or from −8 down.
Experiment [12] is described as follows: probe aLefty1 binding on compound microarray – biochemical, small-molecule microarray, 635/667 nm fluorescence, primary screen (AID 1153).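 Also: score merges spot fluorescence with signal-to-noise ratio from the scanned slide images.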 The following applies: higher = more signal.
Experiment [13] can be described thus: plasmodial surface anion channel blockers, osmotic lysis – cell-based, P. falciparum Indochina, OD700, 1 h, primary screen (AID 1154). The following applies: P. falciparum Indochina infected RBC osmotic lysis, higher = more signal, called active from +8 up or from −8 down.
A short description of experiment [14]: plasmodial surface anion channel blockers, osmotic lysis – cell-based, P. falciparum Indochina, OD700, 2 h, primary screen (AID 1155).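 Also: lysis reports solute entry through the parasite surface anion channel PSAC.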 The following applies: P. falciparum Indochina infected erythrocytes, higher = more signal, called active from +8 up or from −8 down.
Experiment [15] is described as follows: changes in parasitized red cell lysis, either direction – P. falciparum Indochina, OD700, 3 h, PSAC antagonist project, primary screen (AID 1156). The following applies: P. falciparum-infected erythrocytes, osmotic lysis, higher = more signal, called active from +8 up or from −8 down.
Experiment [16] is described as follows: plasmodial surface anion channel blockers, osmotic lysis – cell-based, P. falciparum Indochina, OD700, 18 h, primary screen (AID 1157). The following applies: P. falciparum Indochina infected erythrocytes, osmotic lysis OD700, 18 h; higher = more signal, called active from +8 up or from −8 down.
Experiment [17] in a line: S6 kinase pathway phospho-S6 level changes – cell-based, A549, cytoblot, luminescence, serum-stimulated, primary screen (AID 1158).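 Also: serum-stimulated A549 lung adenocarcinoma cells; signal is phosphorylated S6 detected by cytoblot immunostaining with HRP secondary.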 The following applies: 5 h, higher = more signal.
Experiment [18] deals with NADPH oxidase 2 (Homo sapiens) (UniProt P04839). The experiment is described as follows: compounds shifting NOX2 Amplex Red fluorescence – cell-based, HEK293-NOX2, PMA-stimulated, NOX inhibitor project, primary screen (AID 1159). Also: test concentration not given here. The following applies: 45 min, higher = more signal, called active from +8 up or from −8 down.
The target in experiment [19] is NADPH oxidase 4 (Homo sapiens) (UniProt Q9NPH5). Nature of the experiment: compounds shifting NOX4 Amplex Red fluorescence – cell-based, HEK293-NOX4, tetracycline-induced, NOX inhibitor project, primary screen (AID 1160). The following applies: HEK293-NOX4, Amplex Red H2O2 fluorescence, 45 min; higher = more signal, called active from +8 up or from −8 down.
The target of experiment [20] is NADPH oxidase 5 (Homo sapiens) (UniProt Q96PH1). Nature of the experiment: compounds shifting NOX5 Amplex Red fluorescence – cell-based, HEK293-NOX5, NOX inhibitor project, primary screen (AID 1161). The following applies: HEK293-NOX5, ionomycin, 45 min, higher = more signal.

The source made the active and inactive calls. Unless noted, no rule for the calls is given here.

NADPH oxidase 4 (Homo sapiens), sequence (Q9NPH5 whole entry, looked up): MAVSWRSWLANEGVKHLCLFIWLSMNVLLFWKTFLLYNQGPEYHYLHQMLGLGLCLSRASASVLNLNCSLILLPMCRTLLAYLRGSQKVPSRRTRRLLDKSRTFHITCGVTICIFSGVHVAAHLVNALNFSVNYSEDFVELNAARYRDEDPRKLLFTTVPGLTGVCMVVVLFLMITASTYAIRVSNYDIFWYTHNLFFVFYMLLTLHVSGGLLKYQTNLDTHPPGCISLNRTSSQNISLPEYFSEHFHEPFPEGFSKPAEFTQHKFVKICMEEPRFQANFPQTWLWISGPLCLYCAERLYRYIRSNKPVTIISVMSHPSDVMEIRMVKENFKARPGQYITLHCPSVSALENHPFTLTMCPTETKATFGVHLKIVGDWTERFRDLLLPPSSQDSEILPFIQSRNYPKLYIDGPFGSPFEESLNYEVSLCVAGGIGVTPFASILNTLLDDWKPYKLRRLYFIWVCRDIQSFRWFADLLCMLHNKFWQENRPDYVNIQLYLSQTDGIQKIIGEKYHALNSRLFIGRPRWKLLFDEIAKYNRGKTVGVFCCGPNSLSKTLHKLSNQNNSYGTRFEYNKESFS
NADPH oxidase 2 (Homo sapiens), sequence (P04839 whole entry, looked up): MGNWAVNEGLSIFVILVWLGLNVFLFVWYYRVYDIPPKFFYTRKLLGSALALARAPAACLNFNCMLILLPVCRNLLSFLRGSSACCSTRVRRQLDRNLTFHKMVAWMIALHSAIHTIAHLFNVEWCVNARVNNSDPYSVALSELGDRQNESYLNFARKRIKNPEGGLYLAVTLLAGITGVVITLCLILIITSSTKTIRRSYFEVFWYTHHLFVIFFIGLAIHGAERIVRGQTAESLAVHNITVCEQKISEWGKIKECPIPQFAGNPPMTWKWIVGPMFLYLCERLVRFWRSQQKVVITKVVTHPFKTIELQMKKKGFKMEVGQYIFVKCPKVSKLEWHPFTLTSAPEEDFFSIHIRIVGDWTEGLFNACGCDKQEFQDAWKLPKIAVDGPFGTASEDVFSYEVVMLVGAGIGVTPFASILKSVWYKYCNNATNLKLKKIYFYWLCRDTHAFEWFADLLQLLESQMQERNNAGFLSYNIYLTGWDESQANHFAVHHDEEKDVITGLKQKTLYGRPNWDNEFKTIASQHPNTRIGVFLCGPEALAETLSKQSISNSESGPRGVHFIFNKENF
NADPH oxidase 5 (Homo sapiens), sequence (Q96PH1 whole entry, looked up): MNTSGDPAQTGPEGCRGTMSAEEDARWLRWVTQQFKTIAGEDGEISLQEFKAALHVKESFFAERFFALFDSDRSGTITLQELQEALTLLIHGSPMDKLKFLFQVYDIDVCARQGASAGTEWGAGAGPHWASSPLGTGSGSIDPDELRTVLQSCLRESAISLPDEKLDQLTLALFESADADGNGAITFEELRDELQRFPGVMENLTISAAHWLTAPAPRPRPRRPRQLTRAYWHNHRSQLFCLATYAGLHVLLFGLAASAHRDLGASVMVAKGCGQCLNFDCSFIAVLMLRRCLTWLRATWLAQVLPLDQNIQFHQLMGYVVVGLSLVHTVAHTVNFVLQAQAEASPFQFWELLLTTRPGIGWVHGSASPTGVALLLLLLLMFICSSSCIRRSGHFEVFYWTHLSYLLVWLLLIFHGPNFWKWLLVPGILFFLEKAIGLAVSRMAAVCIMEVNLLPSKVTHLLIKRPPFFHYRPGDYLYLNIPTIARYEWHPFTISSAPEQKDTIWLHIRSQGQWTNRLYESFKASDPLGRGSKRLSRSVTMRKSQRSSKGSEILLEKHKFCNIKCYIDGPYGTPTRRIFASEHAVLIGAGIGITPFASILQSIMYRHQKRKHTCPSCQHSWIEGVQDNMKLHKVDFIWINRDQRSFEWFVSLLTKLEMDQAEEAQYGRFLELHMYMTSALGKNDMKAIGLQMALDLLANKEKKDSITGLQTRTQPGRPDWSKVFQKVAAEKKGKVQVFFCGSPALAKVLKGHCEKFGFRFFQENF
Streptavidin (Streptomyces avidinii), sequence (P22629 whole entry, looked up): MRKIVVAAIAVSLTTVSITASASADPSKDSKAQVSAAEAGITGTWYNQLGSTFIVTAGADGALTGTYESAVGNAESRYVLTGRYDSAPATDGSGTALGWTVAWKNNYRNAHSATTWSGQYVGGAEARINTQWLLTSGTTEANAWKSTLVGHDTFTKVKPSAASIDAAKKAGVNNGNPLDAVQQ
Torsin-1A (Homo sapiens), sequence (O14656 whole entry, looked up): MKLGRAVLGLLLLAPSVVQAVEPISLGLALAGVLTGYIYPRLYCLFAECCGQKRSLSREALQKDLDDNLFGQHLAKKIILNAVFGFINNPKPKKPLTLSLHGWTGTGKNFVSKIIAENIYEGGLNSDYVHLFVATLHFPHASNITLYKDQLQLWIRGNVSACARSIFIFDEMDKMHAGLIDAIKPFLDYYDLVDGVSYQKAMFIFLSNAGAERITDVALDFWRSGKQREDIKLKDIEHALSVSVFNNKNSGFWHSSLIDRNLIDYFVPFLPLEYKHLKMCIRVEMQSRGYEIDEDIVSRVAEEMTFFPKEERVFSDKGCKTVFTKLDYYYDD

Take `Cc1c(NC(=O)/C(C#N)=C/C=C/c2ccc([N+](=O)[O-])cc2)c(=O)n(-c2ccccc2)n1C`: the composite z-score stood at 0.388 in experiment [1]; 1.32 in experiment [6]; 0.0301 in experiment [7]; 0.321 with Torsin-1A (Homo sapiens) [8]; 0.468 in the experiment with Torsin-1A (Homo sapiens) [9]; 0.569 in experiment [10]. The same molecule showed a composite z-score in experiment [12] of 0.277. Besides, the z-score was -0.997 (inactive) in [2]; 1.12 (inactive) in experiment [3]; 0.829 (inactive) in experiment [4]; 0.732 (inactive) in experiment [5]; 0.0351 (inactive) in [11]; 2.74 (inactive) in experiment [13]. In addition, the z-score in experiment [14] was 0.636 (inactive); in experiment [15], 0.206 (inactive); in experiment [16], 0.598 (inactive); in [17], -0.279; in experiment [18], -0.696 (inactive); in [19] it was 0.0994 (inactive). Further, in [20], the z-score was 0.714.

Regarding `COc1cc2c(cc1O)C(C)N(Cc1sc3ccccc3c1Cl)CC2` (stereo not given), the composite z-score in experiment [1] was -0.434; in experiment [6], 0.105; in experiment [7], 0.0021; with Torsin-1A (Homo sapiens) [8] it was -1.22; in the experiment with Torsin-1A (Homo sapiens) [9] it was -1.28; in experiment [10] it was -0.985. The molecule further gave a composite z-score in experiment [12] of -0.145. The z-score was -0.693 (inactive) in experiment [2]; -0.432 (inactive) in [3]; -0.258 (inactive) in experiment [4]; -0.487 (inactive) in experiment [5]; 0.268 (inactive) in experiment [11]; 4.05 (inactive) in experiment [13]. Also, the z-score in experiment [14] was 2.4 (inactive); in [15], 0.334 (inactive); in experiment [16] it was 1.85 (inactive); in experiment [17] it was -0.43; in experiment [18], -3.7 (inactive); in [19] it was -2.3 (inactive). Also, in experiment [20], the z-score was -3.2.

As for `CC(C)[Si]1(C(C)C)OCc2cc(-c3ccc(-c4ccc(Cl)c(Cl)c4)o3)nc(-c3ccc(Oc4ccccc4)cc3)c21`, the composite z-score was -0.615 in experiment [1]; -0.767 in experiment [6]; -0.382 in experiment [7]; -1.33 with Torsin-1A (Homo sapiens) [8]; -2.07 with Torsin-1A (Homo sapiens) [9]; -0.976 in experiment [10]. In experiment [12], this molecule registered a composite z-score of -0.21. For the same molecule, the z-score in experiment [2] was -0.558 (inactive); in experiment [3] it was 0.457 (inactive); in experiment [4] it was 0.251 (inactive); in [5] it was -0.835 (inactive); in [11] it was -1.08 (inactive); in experiment [13], 1.88 (inactive). For the same molecule, the z-score in experiment [14] is 0.352 (inactive); in [15], 0.0032 (inactive); in [16] it was 0.533 (inactive); in [17], -0.203; in [18] it was -4.58 (inactive); in [19] it was 0.169 (inactive). Also, the z-score in [20] is -1.54.

On to `CC(C)(C)OC(=O)CC[C@]1(C(=O)N2CCOCC2)COC(c2ccc(OCCCO)cc2)=N1`, for which the composite z-score in [1] is -0.278; in experiment [6], -0.0376; in experiment [7], 0.171; with Torsin-1A (Homo sapiens) [8] it was 0.701; in the experiment with Torsin-1A (Homo sapiens) [9] it was 1.48; in experiment [10] it was -0.447. In experiment [12], this molecule displayed a composite z-score of 0.0429. Further, the z-score was -0.107 (inactive) in experiment [2]; -0.367 (inactive) in [3]; 1.34 (inactive) in [4]; -0.841 (inactive) in experiment [5]; 1.54 (inactive) in [11]; 20.8 (active) in experiment [13]. Also, the z-score was 4.54 (inactive) in experiment [14]; 0.384 (inactive) in [15]; 1.18 (inactive) in [16]; 0.359 in [17]; -1.16 (inactive) in experiment [18]; 0.324 (inactive) in experiment [19]. Moreover, the z-score in experiment [20] is -1.06.

On to `CCCN1C(=O)[C@@]2(c3ccc([N+](=O)[O-])cc3)CC(=O)N(C3CCCCC3)[C@@H]2c2ccc(CO)cc21`, for which the composite z-score in experiment [1] is 0.0899; in [6], -0.397; in experiment [7] it was -0.168; with Torsin-1A (Homo sapiens) [8], 0.515; in the experiment with Torsin-1A (Homo sapiens) [9] it was -0.187; in experiment [10], 1.08. In experiment [12], the composite z-score is -0.5. Moreover, the z-score in [2] is 0.677 (inactive); in [3], -0.0723 (inactive); in experiment [4], 0.389 (inactive); in [5], -0.131 (inactive); in experiment [11] it was -1.45 (inactive); in experiment [13], -0.0987 (inactive). The z-score in experiment [14] is 0.636 (inactive); in experiment [15], -0.203 (inactive); in [16] it was 0.0577 (inactive); in [17], -0.504; in experiment [18] it was -0.955 (inactive); in [19], -0.281 (inactive). For the same molecule, in experiment [20], the z-score is -0.19.
